# Most compounds without a hit are left out; they make up all but 11% or so of the library.
# PK Bst – modulators of Bacillus stearothermophilus pyruvate kinase. purified pyruvate kinase, luminescence ATP production; ribose 5-phosphate activator present at AC10. Potency, µM. 51,000 compounds, 1.2% hits; in the data active means potency below about 11 µM; inconclusive means mostly about 12 µM to 25 µM;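 the screen sought inhibitors and activators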;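 further: scaled between full activation by ribose 5 phosphate and full inhibition by luteolin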
# HADH2 inhib – inhibitors of human HADH2 dehydrogenase; Q99714; AID 886; 73,000 compounds, 3.4% hits; Potency, µM (titrated, usually from 57.1 µM), for the others: at the top dose activity change, negative = inhibition, usual class: inhibitors; recombinant HADH2, NADH fluorescence, beta-hydroxybutyryl-CoA; further: nearly all actives have a fitted effect of over 60% in size
#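 Buffer 100 mM Tris-HCl pH 9.0/0.01% Tween-20; HADH2 20 nM; NAD+ 1 mM; beta-hydroxybutyryl-CoA 90 uM (all final). 15 min cpd preincubation, RT.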
# ALOX15 inhib – blocks human 15-lipoxygenase activity. P16050. purified 15hLO-1, xylenol orange hydroperoxide absorbance. Potency, µM (top dose mostly 57.1 µM), without a hit: top-dose activity change, negative = inhibition, actives largely listed as inhibitors. 74,000 compounds, 1.4% hits; further: nearly all actives have a fitted effect of over 55% in size
#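 Quantitative HTS in 25 mM Hepes pH 7.5 containing 0.01% Triton X-100: human 15hLO-1 at 40 nM, arachidonic acid at 50 uM, 6 min turnover. Product quantified via ferrous oxidation/xylenol orange, 573:405 nm absorbance ratio.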
# HSD17B inhib – blocks hydroxysteroid 17-beta dehydrogenase activity. recombinant HSD17B10, NADH fluorescence kinetic. Potency, µM (doses to about 57.1 µM), inactives show top-dose activity change, negative = inhibition, usual class: inhibitors. 75,000 compounds, 7.6% hits;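 further: the protocol describes HADH2 (HSD17B10) and not the HSD17B4 of the title; nearly all actives have a fitted effect of over 70% in size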
#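 Activity followed as NADH fluorescence increase (ex 360, em 450 nm) every 30 seconds for 4 min, using final 90 uM beta-hydroxybutyryl CoA and 1 mM NAD+. Recombinant His-tagged enzyme, 20 nM, pH 9.0 Tris buffer, 15 min compound preincubation.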
# FLuc inh – inhibitors of firefly luciferase; Potency, µM (titrated, usually from 57.1 µM), for the others: top-dose activity change, negative = inhibition, usual class: inhibitors; purified firefly luciferase, luminescence, 8 min; 72,000 compounds, 2.2% hits; P08659; further: nearly all actives have a fitted effect of over 40% in size
# Target sequence (P08659 whole entry, looked up): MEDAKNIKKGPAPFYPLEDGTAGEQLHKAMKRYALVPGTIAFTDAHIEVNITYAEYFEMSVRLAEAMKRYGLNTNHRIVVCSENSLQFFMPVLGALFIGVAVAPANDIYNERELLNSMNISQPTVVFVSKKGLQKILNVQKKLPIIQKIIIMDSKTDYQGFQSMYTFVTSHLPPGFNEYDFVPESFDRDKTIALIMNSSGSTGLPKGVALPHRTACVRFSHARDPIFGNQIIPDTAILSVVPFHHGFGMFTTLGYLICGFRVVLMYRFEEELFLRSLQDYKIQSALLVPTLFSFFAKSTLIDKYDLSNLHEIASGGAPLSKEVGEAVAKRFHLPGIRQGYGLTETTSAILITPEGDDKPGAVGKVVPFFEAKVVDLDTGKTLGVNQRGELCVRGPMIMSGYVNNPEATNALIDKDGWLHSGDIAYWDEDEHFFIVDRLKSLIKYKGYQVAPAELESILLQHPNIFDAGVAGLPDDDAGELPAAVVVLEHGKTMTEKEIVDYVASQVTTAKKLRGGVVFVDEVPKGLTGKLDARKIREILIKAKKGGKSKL
#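 Luminescence read-out after 8 min at room temperature; enzyme reaction used luciferin plus 10 uM ATP (linear range) in imidazole buffer pH 7.2 with KCl, MgCl2, Tween 20 and BSA. Each sample was run as a titration.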
# ERK AVP block – vasopressin-driven ERK pathway inhibition; HEK293-V1b, vasopressin-stimulated pERK AlphaScreen; Potency, µM (titrated, usually from 57.5 µM), inactives show top-dose activity, negative = inhibition, usual class: inhibitors; 72,000 compounds, 0.99% hits; further: nearly all actives have a fitted effect of over 55% in size
#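 qHTS, compounds titrated on V1b-expressing HEK293 cells. Preincubation 30 min at 37C, vasopressin 25 nM for 5 min, lysis 10 min, bead incubation 5 hr at room temperature.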
# * = called active by the depositor; i = inactive; ? = inconclusive; . = no result shown; [ ] = remark or other dose. Unless noted, the call rests on the fitted dose curve; in most records, active means well fitted curve in the direction sought with a large enough effect; inconclusive means small, poorly fitted or top-dose-only effect, or another doubt; inactive means no such curve, though single readings can be large; an effect the other way counts as inactive or inconclusive. Unless noted, on the % scale 0 is the no-effect control and ±100 the full control effect; potency means the concentration at half of the fitted maximal effect.
SMILES,PK Bst,HADH2 inhib,ALOX15 inhib,HSD17B inhib,FLuc inh,ERK AVP block
Cc1cc(=O)oc2c(CN(C)Cc3ccccc3)c(O)ccc12,>57,-110%,6%,13µM*,-1%,3%
Cc1ccccc1-c1nnc(-c2ccccc2)o1,.,8%,0%,-17%,13µM*,5%
COc1cc2cc(CN(CCO)S(=O)(=O)c3ccccc3Cl)c(=O)[nH]c2cc1OC,>57,5%,-6%,25µM*,1%,4%
O=[N+]([O-])c1cccc(/C=N\Nc2ccc3ccccc3n2)c1O,.,2%[11.4 µM],47%[11.4 µM],-1%[11.4 µM],3.2µM*,-25%[11.5 µM]
C[C@@H](COc1ccc(/C=C\c2ccccc2)cc1)[N+](C)(C)C,.,?,-16%,11%,-4%,30%
COc1ccccc1-c1cc(N(C)Cc2ccco2)ncn1,.,-12%,9%,32µM*,1%[2.29 µM],-5%
COc1cccc(C(=O)Nc2cccc(SC)c2)c1,.,-5%,-4%,6%,13µM*,2%
COc1ccc(C2C(C(=O)Nc3cc(C)on3)c3ccccc3C(=O)N2C)cc1OC (configuration not stated),>57,26%,7%,25µM*,-2%,19%
COc1cc2[nH]c3c(N4CCN(c5ccccn5)CC4)ncnc3c2cc1OC,.,21%,-21%,32µM*,-29%,25µM*
CCN(CC)c1ccc(-n2cc3c(=O)n(C)c(=O)n(C)c3c2)cc1,i,10%,1%,25µM*,-13%,-8%
CC(=O)c1cccc(NS(=O)(=O)c2cccc(C(=O)O)c2)c1,.,-6%,6%,8%,.,.
Cc1nc2cnc(OCc3ccccc3)nc2n(CCc2ccccc2)c1=O,.,3%,5%,-2%,0%[11.4 µM],6%
C=CC[C@@H]1C=C[C@H](ON=C(C)C)[C@H](CO)O1,.,10%[11.4 µM],4%[11.4 µM],3%[11.4 µM],2%[11.4 µM],16%[11.5 µM]
O=C1C2C3CCCC3=C3CCCC3C2C(=O)N1c1cccc(Cl)c1 (configuration not stated),.,-19%,10µM*,-8%,1%,3%
CCOc1ccc2nc(NC(=O)C(CCSC)NS(=O)(=O)c3cccs3)sc2c1 (configuration not stated),>57,13%,16µM*,-10%,-1%,?
C(=N\n1cncn1)/c1ccc(N2CCOCC2)cc1,.,?,4%,4µM*,-18%,10%
COc1cc(OC)c2c(=O)c(OC)c(-c3ccc(OC)c(OC)c3)oc2c1,.,.,-2%,-22%,.,?
COc1ccc2ccc(=O)oc2c1,.,.,-2%,25µM*,.,-14%
COc1ccc2c(c1)O[C@H](c1cccc(C(F)(F)F)c1)[C@@H](O)C2=O,.,8%[11.4 µM],6%[11.4 µM],5%[11.4 µM],1%[11.4 µM],10%[11.5 µM]
N#Cc1cccc(-c2cncnc2NCc2ccccc2)c1,.,3%,10%,4%,1%[2.29 µM],5%
CCOc1ccc2[nH]c(=O)c(C(c3nnnn3Cc3ccco3)N3CCCC(C)C3)cc2c1 (configuration not stated),>57,?,?,25µM*,-1%,12%
CCN1c2ccccc2-c2nc3ccccc3n2C1c1cccnc1 (configuration not stated),>57,?,-8%,25µM*,4%,4%
CC(=O)C[C@H](O)[C@@H](NC(=O)OC(C)(C)C)C(C)C,.,-4%[11.4 µM],6%[11.4 µM],5%[11.4 µM],2%[11.4 µM],11%[11.5 µM]
COC1=CC(=O)CC(C)C12Oc1c(Cl)c(OC)cc(OC)c1C2=O (configuration not stated),>26,.,2%[25.6 µM],32µM*,1%[25.5 µM],9%
CCCn1c(-c2ccc(F)cc2)nc2c(NCCCCN(CC)CC)nc(C)nc21,.,-12%,1%,25µM*,.,-19%
SMILES,PK Bst,HADH2 inhib,ALOX15 inhib,HSD17B inhib,FLuc inh,ERK AVP block
CCOC(=O)c1c(NC(=O)CSc2nc3cccnc3n2C)sc(C(C)=O)c1C,>57,3%,-13%,-4%,0%,-28%
Cc1cccc(NC(=O)C2CCN(S(=O)(=O)c3cccc4nsnc34)CC2)n1,?,-13%,-12%,2%,2%,14%
CCn1c(=O)cc(SCC(=O)N2CCOCC2)c2ccccc21,>57,-11%,6%,?,-1%,-20%
C/C=C\C[C@@H](C)[C@@H](O)[C@H]1C(=O)N[C@@H](CC)C(=O)N(C)CC(=O)N(C)[C@@H](CC(C)C)C(=O)N[C@@H](C(C)C)C(=O)N(C)[C@@H](CC(C)C)C(=O)N[C@@H](C)C(=O)N[C@H](C)C(=O)N(C)[C@@H](CC(C)C)C(=O)N(C)[C@@H](CC(C)C)C(=O)N(C)[C@@H](C(C)C)C(=O)N1C,.,1%,-13%[25.6 µM],27%,0%,-1%
COCCCNC(=O)CS(=O)(=O)Cc1nc(-c2ccccc2C)oc1C,.,3%,4%,5%,2%,-1%
C[C@]1(c2ccccc2)O[C@@H]2C[C@@H]3[C@@H]4CCC5=CC(=O)C=C[C@@]5(C)[C@]4(F)[C@H](O)C[C@]3(C)[C@@]2(C(=O)CO)O1,.,9%[11.4 µM],17%[11.4 µM],1%[11.4 µM],2%[11.4 µM],-12%[11.5 µM]
COc1ccc(-c2c(C)oc3c(CN4CCCCC4C)c(O)ccc3c2=O)cc1OC (configuration not stated),.,?,-21%,20µM*,0%,-6%
C=CC1=C(C)/C(=C/c2[nH]c(Cc3[nH]c(/C=C4\NC(=O)C(C)=C4C=C)c(C)c3CCC(=O)O)c(CCC(=O)O)c2C)NC1=O,.,.,-19%,25µM*,.,-5%
COCCOC(=O)c1ccccc1C(=O)OCCOC,.,5%,-6%,1%,.,31%
Cc1nc2c3cnn(-c4ccccc4)c3ncn2n1,.,10%,9%,?,-13%,-22%
CCOC(=O)CC(=O)CSc1nc(N)c(C#N)c(-c2ccc(Cl)cc2)c1C#N,>26,.,.,.,-1%[25.5 µM],.
COc1ccc(C(=O)Nc2cccc(C)c2)cc1S(=O)(=O)N1CCOCC1,>57,4%,-2%,5%,2%,2%
O=C(c1ccco1)N1CCC2(CC1)CN(C(c1ccccc1)c1ccccc1)C2,.,-8%,-13%,-6%,-1%[11.4 µM],-22%
O=C(O)[C@H]1CC=CC[C@@H]1C(=O)Nc1cccc(O)c1,.,-9%[11.4 µM],14%[11.4 µM],1%[11.4 µM],4%[11.4 µM],22%[11.5 µM]
COc1cccc(O)c1O,.,.,0.79µM*,3.2µM*,.,-31%
CCOC(=O)N1CCN(S(=O)(=O)c2ccc3[nH]cc(C(=O)O)c(=O)c3c2)CC1,>57,?,3%,13µM*,1%,12%
Cc1ccc(SCc2nc(-c3ccccn3)no2)cc1,>57,1%,11%,4%,-4%,3%

# Screening results deposited in PubChem BioAssay by National Center for Advancing Translational Sciences (NCATS).
